# Most compounds without a hit are left out; they make up all but 9.2% or so of the library.
# FLuc counter – inhibits or activates purified firefly luciferase, miR-21 counter-screen; P08659; purified FLuc, Km substrates, luminescence inhibition; 360,000 compounds, 6.9% hits; Potency, µM (top dose mostly 57.5 µM), for the others: at the highest dose activity change, negative = inhibition, hits mostly inhibitors;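 also: plate controls were vehicle for no effect and reference inhibitor for full effect; nearly all actives have a fitted effect of over 55% in size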
# Target sequence (P08659 whole entry, looked up): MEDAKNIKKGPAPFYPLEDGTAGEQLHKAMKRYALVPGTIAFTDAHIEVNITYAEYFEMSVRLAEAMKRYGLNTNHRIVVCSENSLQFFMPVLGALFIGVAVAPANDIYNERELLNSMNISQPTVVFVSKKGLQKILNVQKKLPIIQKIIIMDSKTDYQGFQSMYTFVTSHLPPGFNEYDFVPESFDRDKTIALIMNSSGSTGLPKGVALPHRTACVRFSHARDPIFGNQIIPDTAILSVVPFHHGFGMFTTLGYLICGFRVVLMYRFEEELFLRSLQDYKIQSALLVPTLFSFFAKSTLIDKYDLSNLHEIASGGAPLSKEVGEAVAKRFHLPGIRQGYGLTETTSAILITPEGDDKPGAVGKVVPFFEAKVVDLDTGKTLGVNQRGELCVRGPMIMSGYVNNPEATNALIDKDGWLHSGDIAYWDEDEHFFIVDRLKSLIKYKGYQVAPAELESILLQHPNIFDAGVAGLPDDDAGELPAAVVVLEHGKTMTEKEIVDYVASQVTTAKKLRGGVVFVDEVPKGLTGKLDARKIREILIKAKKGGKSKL
#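 Purified P. pyralis luciferase (10nM final) with 10uM D-luciferin and 10uM ATP (Km levels) in 50mM Tris acetate pH 7.5, 10mM Mg acetate, 0.01% Tween-20, 0.05% BSA; qHTS 6-point titration, ~60 µM downward; luminescence read.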
# ELG1 repair inh – blocks ELG1-dependent DNA repair in HEK293T cells. 330,000 compounds, 2.3% hits. Potency, µM (titrated, usually from 46.1 µM), inactives show top-dose activity change, negative = inhibition, most hits filed as inhibitors. HEK293T ELG1-luciferase reporter, luminescence, 16 h; DNA damage induced by 5-fluorouridine; also: % is scaled to controls: 0 for no effect and ±100 for the full control effect; nearly all actives have a fitted effect of over 55% in size
#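 Overnight (16 hr) co-exposure of 2,000 cells/well to 5-fluorouridine and compound at 37 °C preceded detection. Luciferase was quantified via ONE-Glo luminescence; loss of signal denotes inhibition.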
# Rab9 prom act – activates the Rab9 promoter; Huh7 Rab9 promoter-luciferase reporter, luminescence, 24 h; Potency, µM (doses to about 9.22 µM), without a hit: top-dose activation, negative = inhibition, actives largely listed as activators; 320,000 compounds, 2.8% hits; also: % of control where 0% means no effect; nearly all actives have a fitted effect of over 60% in size
#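 Cells were plated at 1500 per well in reduced-serum medium with 10% FBS and left 2 h. Compound in DMSO was then added for 24 h at 37 °C. Reporter signal was read by luminescence after 10 min with luciferase detection reagent.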
# NPC1 prom act – NPC1 promoter activation. Huh7 NPC1 promoter luciferase reporter, 24 h. Potency, µM (highest dose often 9.22 µM), for the others: top-dose activation, usual class: activators. 320,000 compounds, 2.4% hits. AID 485313; also: % of control where 0% means no effect; nearly all actives have a fitted effect of over 60% in size
#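 Quantitative HTS used a cell-based reporter: Huh7 cells stably bearing the NPC1 promoter upstream of luciferase were treated with compounds for 24 h, and promoter activation was read as luminescence.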
# SMN2 splice up – increases expression of the SMN2 splice variant; HEK293 SMN2-luciferase splicing reporter, luminescence, 30-36 h; Potency, µM (highest dose often 46.1 µM), for inactives: at the top dose activity change, positive = activation, usual class: activators; 210,000 compounds, 2.8% hits; also: % of control where 0% means no effect; nearly all actives have a fitted effect of over 55% in size
#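 qHTS luciferase splicing reporter: luminescence rises when SMN2 exon 7 is included in transfected HEK293 cells. Compound exposure lasted 30-36 h at 37C, with 4.5 mM final sodium butyrate as control, followed by a ONE-Glo read.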
# ELG1 genotox – induces genotoxicity in HEK293T cells with luciferase-tagged ELG1; HEK293T ELG1-luciferase reporter, luminescence, 16 h; Potency, µM (doses to about 46 µM), for inactives: top-dose activity change, positive = activation, most hits filed as activators; 330,000 compounds, 1.3% hits; AID 504466; also: % of control where 0% means no effect; nearly all actives have a fitted effect of over 60% in size
#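 HEK293T cells expressing luciferase-tagged ELG1 were treated with compound or DMSO for 16 hr at 37°C. Luciferase activity was then read after 30 min with ONE-Glo at room temperature; rising signal flags genetic stress.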
# An asterisk follows results filed as active; ? = inconclusive; . = no result shown; [ ] = remark or other dose. Calls follow the shape of the dose curve; as a rule, active = well fitted curve in the direction sought with a large enough effect; inconclusive = small, poorly fitted or top-dose-only effect, or another doubt; inactive = no such curve, though single readings can be large; an effect the other way counts as inactive or inconclusive. Potency is read from the fitted curve at half-maximal effect.
SMILES,FLuc counter,ELG1 repair inh,Rab9 prom act,NPC1 prom act,SMN2 splice up,ELG1 genotox
Cc1ccccc1C(=O)NC(=S)Nc1ccc2[nH]c(=O)[nH]c2c1,0%,-4%,-2%,-3%,7%,-1%
O=C(NC(=S)Nc1ccc(N2CCN(C(=O)c3ccccc3)CC2)cc1)c1cccs1,1%,13µM*,-14%,-13%,-51%,-19%
Cc1csc(NC(=O)COc2ccc3c(c2)CCC3)n1,12µM*,?,3.5µM*,?,.,?
Cc1oc(=O)c(NC(=O)c2ccccc2)cc1C(=O)c1ccccc1,15µM*,?,2.2µM*,?,26%,?
CCC(=O)NC(c1cc(Cl)c2cccnc2c1O)C(C)C (stereo not given),1%,8.2µM*,-30%,-34%,.,11%
O=C(c1ccc2nccnc2c1)N1CCCC(Nc2ccc(F)c(F)c2)C1 (stereo not given),3%,7%,-5%,14%,.,-1%
Cc1cc(C(=O)NCc2ccccc2Cl)c2ccccc2n1,?,-1%,1%,0%,.,-2%
Brc1ccccc1-n1nnc(-c2ccnc3ccccc23)n1,17µM*,-13%,19%,2%,.,0%
Cc1cc(Nc2nc3ccccc3nc2Cl)n(-c2ccc([N+](=O)[O-])cc2)n1,-2%,21µM*,-6%,-6%,-73%,-12%
CCOCc1nnc(NC(=O)c2ccc(OC)cc2)s1,-27%,?,9%,27%,18µM*,15%
Cc1cccc(NC(=O)c2cc(NC(=O)C3CCCCC3C(=O)O)ccc2N2CCOCC2)c1 (stereo not given),21µM*,?,23%,16%,.,0%
CCN1CCN(CCNC(=O)c2ccc(CS(=O)c3ccc(Br)cc3)o2)CC1 (stereo not given),2%,-4%,3%,0%,.,1%
Cc1cccc(OCCNS(=O)(=O)c2ccc(Cl)cc2)c1,3%,4%,-6%,-13%,.,4%
COc1ccccc1N1CCN(C(=O)c2c(-c3c(F)cccc3Cl)noc2C)CC1,2%,?,-9%,-18%,.,-7%
COc1ccc(OC)c(CCNC(=O)c2ccc3[nH]c(C)c(C)c3c2)c1,-1%,.,.,.,.,.
Cc1cccc2sc(NC(=O)CCNS(=O)(=O)c3cccs3)nc12,-1%,?,5%,-10%,1%,-8%
O=c1oc2cc(O)ccc2cc1-c1ccccc1,24µM*,?,4%,?,.,?
Cn1nnnc1SCC(=O)Nc1ccc2c(c1)OCCO2,13µM*,?,1.6µM*,2.8µM*,11µM*,?
COC(=O)c1ccc(CSc2nc(N)cc(N)n2)cc1,?,?,30%,26%,7%,15µM*
Cc1c(Cl)cccc1NC(=O)CCS(=O)(=O)c1ccc2c(c1)CC(=O)N2C,-1%,.,.,.,.,.
CC(=O)c1cccc(NC(=O)Nc2ccc(C(=O)N3CCOCC3)cc2)c1,?,10µM*,1%,7%,-13%,-10%
O=C(Nc1nc(-c2ccco2)c(-c2ccco2)s1)C1CC(=O)N(c2ccc3c(c2)OCCO3)C1 (stereo not given),4%,?,-5%,-3%,-8%,-19%
CCC(=O)Nc1cccc(C2=NN(c3ccccc3)C(c3ccc(OC)cc3)C2)c1 (stereo not given),-13%,?,-6%,2%,.,-3%
CCn1c(CCCOc2ccc(Cl)cc2Cl)nnc1SCC(=O)Nc1cccc(F)c1,9.5µM*,22%,-5%,1%,8%,0%
Cc1ccc(Cl)cc1N1CCN(S(=O)(=O)c2cn(C)c(C)n2)CC1,1%,.,.,.,.,.
SMILES,FLuc counter,ELG1 repair inh,Rab9 prom act,NPC1 prom act,SMN2 splice up,ELG1 genotox
Cc1cccc(OCc2nc3ccccc3c(=O)n2N)c1,17µM*,?,?,?,?,?
O=C(Nc1ccc2c(c1)OCO2)c1cccc2c1C(=O)N(Cc1cccnc1)C2,15µM*,?,2%,-3%,-4%,?
O=C(O)CCCC(=O)Nc1ccc2c(c1)oc1ccccc12,15µM*,2%,2%,1%,.,-2%
COc1ccccc1C(=O)NC(=O)COC(=O)C1(C)CC1(Cl)Cl (stereo not given),?,5%,-7%,1%,.,-1%
COc1cc(NC(=O)c2ccccc2-n2cnnn2)cc(OC)c1,-2%,14%,-3%,-2%,.,0%
Cc1cccc(NC(=O)CCn2nc(C)c3c(C)n(-c4ccccc4)nc3c2=O)c1C,0%,.,.,.,.,.
Cc1cc(OCC(=O)OCC(=O)NC2CCCCC2C)ccc1Cl (stereo not given),8%,?,-5%,-3%,.,-2%
COc1ccc(C(=O)c2c(N)sc3c2CCN(C(=O)OC(C)(C)C)C3)cc1,1%,23µM*,-5%,2%,.,-14%
Cc1nn(Cc2cccc(C(=O)NC34CC5CC(CC(C5)C3)C4)c2)c(C)c1Br,-9%,23µM*,0%,-3%,-50%,-10%
Cc1ccc(C(=O)Nc2onc3c2CCCC3)cc1,0.3µM*,.,.,.,2.5µM*,.
CSc1ccccc1OCc1cc(C(=O)NCCC2CCCCO2)no1 (stereo not given),?,?,14%,?,.,8%
COc1cc2c(cc1NC(=O)c1ccco1)CCCC2,21µM*,?,?,15%,21%,13%
COc1ccc(C2=NS(=O)(=O)N(C)C(C(=O)NC3CCCCC3)=C2)cc1OC,-1%,?,-1%,0%,.,-4%
CC(C)Oc1ccc(-c2cc(C(=O)NCCN3CCOCC3)c3ccccc3n2)cc1,1.5µM*,?,25%,?,29%,6%
CCOC(=O)c1c(C)[nH]c(C2=NNC(=Nc3ccc(OCC)cc3)SC2)c1C,?,?,-7%,1%,-33%,-5%
Cc1ccc(-c2nc(C3CCN(S(=O)(=O)c4ccc(C(C)(C)C)cc4)CC3)no2)cc1,-6%,3%,-9%,0%,-5%,-9%
CC(=O)Nc1ccc(NC(=O)C2CCCCC2C(=O)O)cc1 (stereo not given),1%,15%,-3%,-1%,5%,1%
Cc1nc2ccc(-c3nc4ccccc4[nH]3)cc2[nH]1,4.8µM*,?,0.63µM*,1.4µM*,2.8µM*,19%
CCc1nnc(NC(=O)CSc2ccc(-c3nc4ccc(C)cc4[nH]3)cn2)s1,1.7µM*,?,3.2µM*,2.8µM*,.,13µM*
O=S(=O)(c1ccc(Cl)nc1)N1CCCC1,.,0%,.,.,.,2%
O=C(NCCc1ccccc1)c1c2c(nc3ccccc13)C(=O)N(C1CCCCC1)C2,0%,.,.,.,.,.
C=CCc1c(C)nc2ccc(C(=O)OCC)cc2c1Cl,21µM*,?,12%,0%,.,2%
Cc1cnc(NC(=O)CC2CCCC2)s1,?,?,?,?,18µM*,?

# Assay outcomes from PubChem.
